Measured values from PubChem BioAssay AID686978 (National Center for Advancing Translational Sciences (NCATS), 2013).
Several values for one entry are separate records, joined by “and”; a condition that tells them apart may be missing. Equal values may be shown once. Hit rate of the full screen: of about 420,000 compounds, about 64,000 (15%) were called active. About 27% were inconclusive and are not listed. Calls follow the shape of the dose curve; as a rule, active = well fitted inhibition curve with a large enough effect; inconclusive = small, poorly fitted or top-dose-only effect; inactive = flat fitted curve, though single readings scatter. Only a sample is shown. The source holds several records for some structures; these can differ, active in one and inactive in another.

test: qHTS for Inhibitors of human tyrosyl-DNA phosphodiesterase 1 (TDP1): qHTS in cells in absence of CPT; details: DT40 Tdp1-/- hTDP1 cells, no CPT, ATP luminescence, 48 h; activity change, negative = growth inhibition: at 46.2 µM (top of the series); also: nearly all actives have a fitted effect of over 55% in size
Method in brief: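 A cellular qHTS used chicken DT40 cells lacking endogenous Tdp1 but carrying stably transfected human TDP1. Compounds were applied without camptothecin, and cell growth kinetics were judged by ATP-dependent luminescence after ≥48 hr.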
% is scaled to controls: 0 for no effect and ±100 for the full control effect; potency is read from the fitted curve at half-maximal effect.

Row | Structure (SMILES) | activity change, negative = growth inhibition | Potency
1 | Cc1cc(C)nc(NC(=O)Nc2ccccc2C(F)(F)F)n1 | – | 18.4 µM (active)
2 | COc1ccccc1NC(=O)CSc1nnc(C)n1CC1CCCO1 (centres undefined) | -4.72% (inactive) | –
3 | Cn1c(SCC(=O)OC2CCCCC2)nnc1-c1ccc(S(=O)(=O)N2CCCC2)cc1 | -9.11% (inactive) | –
4 | CCN(CC)CCCNC(=S)N(CCO)Cc1cc2cc3c(cc2[nH]c1=O)OCO3 | -11.1% (inactive) | –
5 | COCC(=O)Nc1nnc(COc2ccccc2)s1 | -3.11% (inactive) | –
6 | COC(=O)Cn1c(O)c(N=NC(=O)OC)c2ccccc21 | -1.25% (inactive) | –
7 | CCOC(=O)C1(Cc2ccccc2C)CCCN(S(C)(=O)=O)C1 (centres undefined) | 10.4% (inactive) | –
8 | C=CCNC(=O)c1ccc2nc(-c3ccco3)c(-c3ccco3)nc2c1 | – | 11.2 µM (active)
9 | Cc1cc(NC(=O)CCC(=O)N(CC(=O)NCC2CCCO2)c2ccccc2)no1 (centres undefined) | 9.22% (inactive) | –
10 | CCCCc1nnc(NC(=O)CS(=O)(=O)Cc2ccccc2)s1 | -15.5% (inactive) | –
11 | CCCN1C(=O)C(Cc2nc3ccccc3c(=O)n2-c2ccccc2)c2cc(C)ccc21 (centres undefined) | -12.9% (inactive) | –
12 | COc1cc(NC(=O)COC(=O)CSc2ccc3ccccc3c2)c(C)cc1[N+](=O)[O-] | -20.6% (inactive) | –
13 | CCCCn1c(N)c(N(CCOC)C(=O)c2cccc(OCc3ccccc3)c2)c(=O)[nH]c1=O | 1.24% (inactive) | –
14 | Cc1ccccc1-c1nc(CS(=O)(=O)CC(=O)NC(C)c2ccccc2)c(C)o1 (centres undefined) | – | inactive and 16.4 µM (active)
15 | CN(C)CCCN(Cc1cc2cc3c(cc2[nH]c1=O)OCCO3)C(=O)NC1CCCCC1 | -27.3% (inactive) | –
16 | O=C(NC1CCc2ccccc21)C12CN(Cc3ccccc3)CC1C(c1cccc([N+](=O)[O-])c1)=NO2 (centres undefined) | -28.8% (inactive) | –
17 | Cc1ccc2c(c1)C(O)(CC(=O)c1cccnc1)C(=O)N2 (centres undefined) | -23.7% (inactive) | –
18 | CC(C(=O)O)n1cnc2sc3c(c2c1=O)CCCC3 (centres undefined) | 7.09% (inactive) | –
19 | CC(=O)NC1=NN(C(C)=O)C(C)(c2ccc(Cl)s2)S1 (centres undefined) | – | 5.17 µM (active)
20 | COc1ccc(CCNc2cc(C)nc3c(-c4ccc(Cl)cc4)c(C)nn23)cc1OC | – | 18.4 µM (active)
21 | COc1ccc(-c2[nH]ncc2CN(C)Cc2cccnc2)c(F)c1 | -19.9% (inactive) | –
22 | O=C(/C=C/c1ccc(F)cc1)NCCNC(=O)/C=C/c1ccc(F)cc1 | 4.93% (inactive) | –
23 | Cc1cc(NC(=O)CCC(=O)N(c2ccccc2)C(C(=O)NC2CCCC2)c2ccncc2)no1 (centres undefined) | -2.03% (inactive) | –
24 | O=C(CSc1ccsc1[N+](=O)[O-])N1CCCCC1 | -9.26% (inactive) | –
25 | Fc1ccc(/C=N/Nc2nc(-c3cccnc3)nc3ccccc23)cc1 | – | 16.4 µM (active)
26 | COc1ccc(N(C)C(=O)C2CCN(S(=O)(=O)c3cc(Br)cc4c3N(C(C)=O)CC4)CC2)cc1 | -24% (inactive) | –

Row | Structure (SMILES) | activity change, negative = growth inhibition | Potency
27 | OCc1nc(CO)n(Cc2ccccc2)n1 | -1.88% (inactive) | –
28 | O=C(O)c1cccc(NC(=S)N/N=C/c2c[nH]c3ccccc23)c1 | 14.2% (inactive) | –
29 | Cc1cc(C)cc(NC(=O)CSc2nc3nccnc3c(=O)n2CCc2c[nH]c3ccccc23)c1 | – | 7.31 µM (active)
30 | Cc1csc(NC(=O)CSc2nnc(-c3cccnc3)o2)n1 | 4.46% (inactive) | –
31 | COCCNC(=O)c1ccc2c(c1)N=C(C)c1cc(C)ccc1S2 | – | 0.461 µM (active)
32 | Cn1ccc(NC(=O)Nc2ccc(Cl)cc2)n1 | -0.619% (inactive) | –
33 | O=C1N/C(=C/c2cccs2)C(=O)N1Cc1ccc(F)cc1 | -12.1% (inactive) | –
34 | COCc1cc(=O)[nH]c2cc(NC(=O)C(F)(F)F)c(C)cc12 | -2.68% (inactive) | –
35 | O=C(COC(=O)c1ccc(N2CCCC2=O)cc1)c1ccc(OC(F)F)cc1 | -19.2% (inactive) | –
36 | CCSc1nnc(NC(=O)Cc2ccccc2OC)s1 | -13.9% (inactive) | –
37 | O=C(CNC(=O)c1ccc(Br)o1)Nc1ccccc1 | 22.8% (inactive) | –
38 | CCOC(=O)CN(Cc1ccc(OC)c(OC)c1)S(=O)(=O)c1ccc(OC)cc1 | -19.3% (inactive) | –
39 | CSCCC(NC(=O)C1CCC(C)CC1)C(=O)NCc1ccco1 (centres undefined) | -3.03% (inactive) | –
40 | CCC(c1nc2ccccc2[nH]1)n1c(=O)c(-c2cccs2)nc2ccccc21 (centres undefined) | – | 18.4 µM (active)
41 | Cc1ccccc1C1=NC(C(F)(F)F)(C(F)(F)F)c2c(n(-c3ccc(F)cc3)c(=O)[nH]c2=O)N1 | – | 23.1 µM (active)
42 | CCCn1c(SCC(=O)Nc2ccc(C)c(S(=O)(=O)N3CCOCC3)c2)n[nH]c1=O | -12.2% (inactive) | –
43 | CSC1=NN(c2ccccc2)CN(c2ccccc2)N1C | -24.6% (inactive) | –
44 | COc1ccc(N=C(C)c2sc3ccccc3c2O)cc1 | 0.494% (inactive) | –
45 | CCCCc1nnc(NC(=O)CSc2nc(N)cc(=O)[nH]2)s1 | -5.73% (inactive) | –
46 | COc1cccc(CNC(=O)CCCC(=O)Nc2cccc([N+](=O)[O-])c2)c1 | -1.7% (inactive) | –
47 | CC1CC(C)CN(C/C=C/c2ccccc2[N+](=O)[O-])C1 (centres undefined) | -22.6% (inactive) | –
48 | O=C(Cc1ccccc1)NCc1ccc(F)cc1 | 5.8% (inactive) | –
49 | COc1cc(C(=O)NCC(c2ccco2)N2CCCC2)ccc1OCc1ccccc1 (centres undefined) | -17.8% (inactive) | –
50 | COc1cc(S(=O)(=O)Nc2ncn[nH]2)ccc1Cl | 0.0265% (inactive) | –
51 | Cc1nnc(SCC(=O)NC2CCCC2)s1 | -4.15% (inactive) | –
52 | COCCn1nnnc1CN1CCC(NC(=O)Nc2cccc(OC)c2)CC1 | -6.87% (inactive) | –

Row | Structure (SMILES) | activity change, negative = growth inhibition | Potency
53 | CCOC(=O)CSc1nnc(NC(=O)c2cccc(S(=O)(=O)N3CCCC3)c2)s1 | 13.6% (inactive) | –
54 | CC(=O)NC(Cc1c[nH]c2ccccc12)C(=O)NCCc1ccccc1 (centres undefined) | -12.3% (inactive) | –
55 | CNC(=O)c1ccsc1NC(=O)c1ccc(S(=O)(=O)N2CCc3ccccc32)cc1 | – | 18.4 µM (active)
56 | O=C(CO/N=C/c1ccccc1OC(F)F)NC1CCCC1 | -17.2% (inactive) | –
57 | COc1ccccc1NC(=O)C1=C(C)Nc2ncnn2C1c1ccc(C)o1 (centres undefined) | 6.2% (inactive) | –
58 | c1ccc2c(CNn3cnnc3)cccc2c1 | 5.72% (inactive) | –
59 | CC(=O)C1C(c2ccc(Cl)cc2)c2c(n[nH]c2C)CC1(C)O (centres undefined) | 3.21% (inactive) | –
60 | O=[N+]([O-])c1ccc(NS(=O)(=O)c2ccccc2)c(Cl)c1 | – | 20.6 µM (active)
61 | CC(=O)c1ccc(NC(=O)C2CCN(S(=O)(=O)c3c(C)noc3/C=C/c3ccc(C)cc3)CC2)cc1 | -14.2% (inactive) | –
62 | Cc1ccc(C2=CSC3=NS(=O)(=O)CCN23)cc1C | -17.4% (inactive) | –
63 | Cc1nn(CC(=O)Nc2ccc(N(C)C)cc2)c(C)c1[N+](=O)[O-] | -26.8% (inactive) | –
64 | Cc1ccc(C)c(S(=O)(=O)N2CCN(C(=O)Nc3ccccc3)CC2)c1 | -0.749% (inactive) | –
65 | CCOC(=O)C1=C(N)N2C(=O)C(C)SC2=C(C(=O)OCC)C1c1cc(OC)c(OC)c(OC)c1 (centres undefined) | 15.8% (inactive) | –
66 | Cc1noc(C)c1CCC(=O)O | 1.68% (inactive) | –
67 | Cc1ccccc1C(=O)Nc1ccc(N2CCCCCC2)cc1 | – | 9.2 µM (active)
68 | Cn1c(N2CCOCC2)c(C=O)c2ccccc21 | -2.65% (inactive) | –
69 | COc1ccc(Cl)cc1NS(=O)(=O)c1cccc(C(=O)NC2CCC(O)CC2)c1 (centres undefined) | -6.37% (inactive) | –
70 | Cc1ccc2c(c1)N(CC(=O)N1CCOCC1)C(=O)CO2 | 5.74% (inactive) | –
71 | Cc1ccc(Cn2cc(CN3CC(N4CCN(C)CC4)CS3(=O)=O)nn2)cc1 (centres undefined) | -22.6% (inactive) | –
72 | COc1ccc(-n2ncc3c(SCC(=O)NNC(C)=O)ncnc32)cc1 | -27.9% (inactive) | –
73 | Cc1nc(N)nc(Cl)c1CCC1OCCO1 | -6.83% (inactive) | –
74 | Cc1c(OC(C)C(=O)NCC2CCC(C(=O)O)CC2)ccc2c1oc(=O)c1ccccc12 (centres undefined) | -23.1% (inactive) | –
75 | O=S(=O)(NCCSc1ccccn1)c1ccc(Cl)cc1 | -8.5% (inactive) | –
76 | CC(=O)Nc1ccc(NC(=O)C2CCCN2S(=O)(=O)c2cccc(C(F)(F)F)c2)cc1 (centres undefined) | 8.22% (inactive) | –
77 | CCc1nc2ccc(C(=O)Nc3cc(-c4ccccc4)ccc3OC)cn2c1N(CC)CC(=O)N(C)C | – | 11.6 µM (active)
78 | CC(NC(=O)C(=O)Nc1nccs1)c1ccccc1 (centres undefined) | -1.11% (inactive) | –

Row | Structure (SMILES) | activity change, negative = growth inhibition | Potency
79 | O=C(C1=C(O)C(=O)N(CCOCCO)C1c1ccccn1)c1cccs1 (centres undefined) | 0.178% (inactive) | –
80 | O=C1CSC(c2cccc(F)c2)N1c1ccccc1F (centres undefined) | -21% (inactive) | –
81 | O=C(O)c1cccc(N2C(=O)Nc3ccccc3N2O)c1 | 0.678% (inactive) | –
82 | CC(=O)Oc1ccc(-c2nc3c(C)cccc3c(=O)o2)cc1 | -8.38% (inactive) | –
83 | COc1ccc(Nc2nc(=O)[nH]nc2C)cc1 | -0.528% (inactive) | –
84 | OC(C#CCN1CCOCC1)(c1ccccc1)C1CCCCC1 (centres undefined) | -19% (inactive) | –
85 | O=C(OCCN1C(=O)c2ccccc2C1=O)Oc1ccccc1 | 3.82% (inactive) | –
86 | COc1ccccc1-n1c(CNC(=O)c2ccccc2)nnc1SCC(=O)Nc1nnc(C)s1 | -9.04% (inactive) | –
87 | Cc1cc(NC(=O)CCC(=O)N(Cc2ccccc2)C(C(=O)NC2CCCC2)c2ccc(C)o2)no1 (centres undefined) | -28.1% (inactive) | –
88 | Cc1cc(-c2ccc(C)c(S(=O)(=O)NC(C)Cc3ccco3)c2)on1 (centres undefined) | -4.97% (inactive) | –
89 | Cc1ccc(C)c(N2CCN(Cc3nnc(-c4ccccc4)o3)CC2)c1 | -24.4% (inactive) | –
90 | Cc1ccc(C(=O)Nc2cccc3ncccc23)cc1[N+](=O)[O-] | -9.15% (inactive) | –
91 | O=C(Nc1ccccc1)Nc1nnc(COc2ccccc2F)s1 | – | 10.3 µM (active)
92 | Cc1ccc2c(Cl)c(C(=O)Nc3nn[nH]n3)sc2c1 | -28.5% (inactive) | –
93 | CCS(=O)(=O)N1Cc2ccccc2CC1C(=O)Nc1ccc(OC)cc1OC (centres undefined) | -20.6% (inactive) | –
94 | COCC(=O)N1CCc2ccc(NC(=O)c3ccccc3Cl)cc2C1 | 18.5% (inactive) | –
95 | CCOc1cc(CN2CCN(C(=O)CC(C)C)CC2)ccc1OC | -28.3% (inactive) | –
96 | COCC1CCN(C(=O)C2CCC(=O)N(Cc3cccc(C(F)(F)F)c3)C2)CC1 (centres undefined) | -1.97% (inactive) | –
97 | CCCCNC(=O)C[C@@H]1C[C@@]2(C(=O)OCC)CCC=C2N(Cc2cccc3ccccc23)C1=O | – | 16.4 µM (active)
98 | O=C(NCc1cccnc1)c1ccccc1NC(=O)c1c(F)cccc1F | 8.82% (inactive) | –
99 | Cc1cccc(NC(=S)Nc2ccc(Br)cc2)c1 | – | 16.4 µM (active)
100 | Cc1cnc(NC(=O)C2CCCC2)s1 | -8.92% (inactive) | –
101 | CN(Cc1cccc2ncccc12)C(=O)CC1C(=O)NCCN1Cc1ccc(F)cc1 (centres undefined) | -8.69% (inactive) | –
102 | CCc1ccc(CNC(=O)C2CCCN(c3nc4ccccc4o3)C2)cc1 (centres undefined) | -10.1% (inactive) | –
103 | COc1cccc(CNC(=O)CSc2c3c(nc4cc(Cl)ccc24)CCCC3)c1 | – | 14.6 µM (active)
104 | CCn1nnnc1SCC(=O)c1ccc(C)cc1C | -14.8% (inactive) | –
